Results published in article PMC5540273 (PLoS ONE, 2017).

The molecules below were run on DAPK3. Details: concentration: 1 μM, replicates: in singlicate; n = 1.
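Also: KINOMEscan kinase panel screen.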

| SMILES | %Inh |
| --- | --- |
| CN1C(=O)C(Nc2ccccc2)=C(c2ccccc2)C1=O [SB-300079] | 0% |
| CCC(=O)c1c(-c2ccccc2)c2cc(Cl)ccc2c(=O)n1Cc1ccc(C(=O)O)cc1 | 0% |
| COc1cc(Nc2nccc(N3CCC(NC(=O)C(C)c4ccc(Cl)cc4)C3)n2)cc(OC)c1OC (stereo not drawn) [GSK1379757] | 0% |
| O=C(NCc1cccs1)c1cc(C(=O)c2c(Cl)cccc2Cl)c[nH]1 [GW823670] | 22% |
| Cl.c1ccc(Cn2cnc3cc(Nc4ncnc5ccccc45)ccc32)cc1 [GW272142] | 22% |
| COc1cc2ncn(-c3cc(OCc4ccc(S(C)(=O)=O)cc4)c(C(N)=O)s3)c2cc1OC [GW869979] | 9% |
| CCS(=O)c1ccc(-c2coc3ccc(-c4nnc(C)o4)cc23)cc1 (stereo not drawn) | 0% |
| O=C(Nc1n[nH]c2nc(-c3ccccc3)c(Br)cc12)C1CC1 [SB-708998] | 0% |
| Cl.NS(=O)(=O)c1cccc(Nc2cc(-c3ccc(F)cc3)n[nH]2)c1 [GW824645] | 0% |
| COC(=O)c1c(-c2ccccc2)c2cc(Br)ccc2c(=O)n1Cc1ccc(NC(=O)CCC(=O)O)cc1 | 0% |
| CCCNC(=O)Nc1ccc(Oc2ncnc3ccn(C)c23)cc1 | 0% |
| FC(F)(F)c1ccc(-c2ncn(CCCN3CCOCC3)c2-c2ccncc2)cc1 [SB-217780] | 15% |
| Cc1c(Cn2c(C)nn3c(=O)cc(N4CCO[C@H](C)C4)nc23)cccc1C(F)(F)F [GSK2373690] | 8% |
| COc1cccc(-n2cnc3c(N)ncnc32)c1 [SKF-97416] | 3% |
| Nc1nc(N)c2nc(-c3ccccc3)[nH]c2n1 [SKF-12778] | 1% |
| COc1ccc(CNC(=O)NC2CCN(c3ccnc(Nc4ccc(F)cc4)n3)C2)cc1 (stereo not drawn) [GSK1379706] | 30% |
| COc1cccc(C2=C(N(C)c3ccccc3)C(=O)NC2=O)c1 [SB-334865] | 14% |
| COc1ccc(-c2cc3c(C)nc(N)nc3n([C@H]3CC[C@H](OCCO)CC3)c2=O)cn1 | 0% |

| SMILES | %Inh |
| --- | --- |
| Nc1ncnc2c1ncn2-c1cccc2ccccc12 [SKF-97184] | 0% |
| Cc1ccc(-c2ccc3c(ccc4sc5c(c43)NC[C@@H](C)N=C5N(C)C)n2)cn1 | 0% |
| COc1cccc(C2=C(Nc3cccc(C(=O)O)c3)C(=O)NC2=O)c1 [SB-390770] | 0% |
| Cc1nc(N(C)[C@H]2CN(C(=O)CC#N)CC[C@H]2C)c2cc[nH]c2n1 | 0% |
| CN(C)c1cc(-c2ccc3c(N)n[nH]c3c2)nc(N)n1 [GSK2219329] | 0% |
| COc1ccc(-c2cc3c(C)nc(N)nc3n([C@H]3CC[C@H](O)CC3)c2=O)cn1 | 1% |
| OCCCNc1nccc(-c2c(-c3cccc(C(F)(F)F)c3)nn3cc(C(F)(F)F)ccc23)n1 [GW630813] | 3% |
| O=C(Nc1n[nH]c2cc(-c3ccccc3F)ccc12)C1CC1 [SB-733371] | 0% |
| Nc1nc(-c2ccccc2F)c(-c2ccnc3ccccc23)s1 [GW560459] | 13% |
| Cn1c(=O)c(F)c(Nc2ccc(I)cc2F)c2c(=O)n(OC[C@H](O)CO)cnc21 | 13% |
| Cc1cc(Nc2nc(-c3cccc(C)n3)nc3ccccc23)ccn1 [GW872411] | 1% |
| COc1cc2nccc(Nc3ccc(OCc4ccc(NC(C)=O)cc4)cc3)c2cc1OC.Cl [GW440135] | 1% |
| Cc1nnc(-c2ccc(C)c(-c3ccc(C(=O)O)cc3)c2)o1 [GW608005] | 0% |
| CCS(=O)(=O)c1ccc(OC)c(Nc2ncc(-c3ccc(F)cc3)o2)c1.Cl [GW591947] | 15% |
| CCc1ccc(-c2ccc3c(c2)-c2nn(C)cc2S(=O)(=O)N3C)cc1 | 9% |
| CCC(=O)c1c(-c2ccccc2)c2cc(Cl)ccc2c(=O)n1Cc1cc(S(C)(=O)=O)n(CCC(C)(C)O)n1 | 0% |
| C[C@@H]1CC[C@H](C(=O)NC2CCCCC2)CN1c1cc(-c2ccc3c(N)n[nH]c3c2)nc(N)n1 [GSK2291363] | 35% |
| O=c1cc(N2CCOCC2)nc2n(Cc3ccc(F)c(Cl)c3)ccn12 [GSK2297099] | 23% |
